Test results reported in article PMC4336329 (PLoS ONE, 2015).
Among all 310,000 compounds or so, about 14,000 (4.5%) showed an effect of 50% or more. The effect is printed as a negative number. What follows is part of a selection rich in strong results, with near analogues and random picks from the rest.

Target: human ether-à-go-go-related gene (hERG) potassium channel (human, UniProt Q12809)
Assay: primary screen, population patch clamp on CHO cells stably expressing hERG; higher = less effect of the substance
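Further: peak tail current of the secondary pulse compared with the same well before compound.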

Sequence of human ether-à-go-go-related gene (hERG) potassium channel (Q12809 whole entry, looked up): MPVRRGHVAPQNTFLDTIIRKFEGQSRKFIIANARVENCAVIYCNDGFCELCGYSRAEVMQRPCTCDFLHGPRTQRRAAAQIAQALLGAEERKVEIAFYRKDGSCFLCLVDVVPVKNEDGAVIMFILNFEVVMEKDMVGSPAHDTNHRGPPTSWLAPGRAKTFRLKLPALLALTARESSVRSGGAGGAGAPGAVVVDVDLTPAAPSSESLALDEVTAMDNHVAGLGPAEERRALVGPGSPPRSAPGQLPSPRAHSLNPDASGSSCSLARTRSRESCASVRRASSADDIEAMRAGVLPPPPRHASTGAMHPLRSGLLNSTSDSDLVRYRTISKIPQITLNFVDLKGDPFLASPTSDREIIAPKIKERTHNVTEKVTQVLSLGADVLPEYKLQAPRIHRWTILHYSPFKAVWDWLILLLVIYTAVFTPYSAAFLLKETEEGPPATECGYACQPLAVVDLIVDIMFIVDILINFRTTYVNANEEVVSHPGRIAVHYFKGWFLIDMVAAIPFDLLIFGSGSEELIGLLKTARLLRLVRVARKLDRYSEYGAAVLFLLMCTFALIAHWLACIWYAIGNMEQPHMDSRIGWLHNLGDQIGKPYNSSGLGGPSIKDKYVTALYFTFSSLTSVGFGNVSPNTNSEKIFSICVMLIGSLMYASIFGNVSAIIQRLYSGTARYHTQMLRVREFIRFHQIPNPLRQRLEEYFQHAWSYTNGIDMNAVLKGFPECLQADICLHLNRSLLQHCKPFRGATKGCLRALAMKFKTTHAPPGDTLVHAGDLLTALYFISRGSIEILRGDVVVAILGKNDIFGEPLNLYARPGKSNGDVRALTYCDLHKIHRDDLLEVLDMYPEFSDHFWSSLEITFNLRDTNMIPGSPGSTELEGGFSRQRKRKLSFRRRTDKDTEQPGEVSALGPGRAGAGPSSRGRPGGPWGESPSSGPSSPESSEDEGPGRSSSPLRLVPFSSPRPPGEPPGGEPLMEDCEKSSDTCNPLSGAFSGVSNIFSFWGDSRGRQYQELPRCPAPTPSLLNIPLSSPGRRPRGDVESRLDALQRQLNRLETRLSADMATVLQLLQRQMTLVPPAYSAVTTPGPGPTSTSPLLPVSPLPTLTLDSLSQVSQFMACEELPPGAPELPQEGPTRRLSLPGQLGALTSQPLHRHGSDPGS

Row | Structure (SMILES) | hERG current change (%, negative = inhibition) at 10uM [%]
1 | Cc1cc(=O)oc2cc(OCC(=O)OCc3nnc(-c4ccccc4)o3)ccc12 | 14.3
2 | CCCC(C)c1nnc(NC(=O)C2CC(=O)N(CCc3ccc(F)cc3)C2)s1 (stereo not shown) | -30.1
3 | Cn1nccc1C(=O)NC1CCCc2c1cnn2-c1cc(F)cc(F)c1 (stereo not shown) | -45.2
4 | COc1ccccc1C(=O)Nc1ccnn1C1CCN(C2CCSCC2)CC1 | -70.9
5 | CN1CCN(NC(=O)c2cc(S(=O)(=O)Nc3ccc(Cl)cc3)ccc2Cl)CC1.Cl | 5.84
6 | COc1ccc(CC(=O)N(C)Cc2cccc(OC)c2OC)cc1S(=O)(=O)N1CCOCC1 | -5.58
7 | Cc1cc(O)c2c(C)c(CC(=O)N3CCN(C(=O)C4COc5ccccc5O4)CC3)c(=O)oc2c1 (stereo not shown) | -28
8 | Cn1c(N)c(C(=O)COC(=O)/C=C/c2ccc(F)cc2)c(=O)n(C)c1=O | -51.8
9 | N=c1n(-c2ccccc2)c(O)cc(=O)n1-c1ccccc1 | -6.28
10 | Fc1cccc(Cl)c1CSc1nnc(CNc2ccccc2)o1 | -21.5
11 | O=C(CCc1ccncc1)NC1CCCc2c1cnn2-c1ccc(F)cc1F (stereo not shown) | -12.5
12 | Cc1cccc(OCC(=O)NCC(=O)N/N=C/c2ccc(N(C)C)cc2)c1 | 0.0886
13 | CC(=O)N1CCN(Cc2nc3cc([N+](=O)[O-])ccc3n2C)CC1 | -4.94
14 | Cn1c(CN2CCN(S(C)(=O)=O)CC2)nc2cc([N+](=O)[O-])ccc21 | -0.37
15 | CCOC(=O)C1CCCN(Cc2nc3ccc([N+](=O)[O-])cc3c(=O)n2-c2ccc(OC)cc2OC)C1 (stereo not shown) | -28.9
16 | COc1ccc(C(=O)Nc2ccc(CN3CCOCC3)cc2)cc1 | -1.82
17 | Cn1c(CN2CCN(c3cccc(Cl)c3)CC2)nc2ccccc21 | -44.7
18 | COc1ccccc1NC(=O)COC(=O)C1CCN(/C=C/C(=O)C(F)(F)F)CC1 | -49.6
19 | Cc1ccc(OCC(=O)O/N=C(\N)c2ccccn2)cc1C | -11.3
20 | CCN(CC(=O)NCc1ccc(F)cc1)S(=O)(=O)c1ccc(C)cc1 | -43.6
21 | COC(=O)C1=C(c2cccc(C#N)c2)C[C@@H]2CC[C@H]1N2C(=O)N1CCOCC1 | 6.41
22 | CC(C)N(Cc1cn[nH]c1-c1ccc(-c2ccccc2)cc1)Cc1nccn1C | -71.9

Row | Structure (SMILES) | hERG current change (%, negative = inhibition) at 10uM [%]
23 | CCN(C1CCCCC1)S(=O)(=O)c1ccc(C(=O)O)cc1 | 6.74
24 | CCOC(=O)c1c(CN(C)C)n(-c2ccccc2)c2cc(Br)c(OC)cc12 | -58.6
25 | CC(C)CC(=O)NC(=S)Nc1nc(-c2cccc3ccccc23)cs1 | 12.7
26 | COc1ccc(C(=S)N2CCOCC2)cc1OC(=O)c1cccc([N+](=O)[O-])c1 | -39.9
27 | CN(Cc1cn[nH]c1-c1cc2ccccc2o1)CC1CCOCC1 | -66.4
28 | Cc1ccc(OCC(O)CNS(=O)(=O)c2ccccc2C(=O)N2CCCCC2)cc1 (stereo not shown) | -13.9
29 | Cc1cccn2c(=O)c(/C=C(\C#N)C(N)=O)c(N3CCCCCC3)nc12 | -13.2
30 | Cc1ccccc1OCc1nc(-c2ccc(NC(=O)c3ccco3)cc2)no1 | 5.41
31 | COc1cc2[nH]c(=O)n(CCCCCC(=O)N3CC=C(c4ccccc4)CC3)c(=O)c2cc1OC | -20
32 | CC(Oc1ccc(Cl)cc1Cl)C(=O)NCCCn1ccnc1 (stereo not shown) | -28
33 | CCc1cc2c(=O)n(Cc3ccco3)c(SCc3c(C)noc3C)nc2s1 | -5.47
34 | COc1cccc(CN2CCCC(N3CCc4ccccc4C3)C2)c1O (stereo not shown) | -17.7
35 | O=C(Nc1cc(C(=O)N2CCCC2)ccc1N1CCCC1)c1ccccc1F | -74.6
36 | CCN(CC)CCCN(Cc1cc2cc3c(cc2[nH]c1=O)OCCO3)C(=O)Nc1ccccc1 | -41.7
37 | Cc1ccc(C(=O)Nc2nnc(Cc3ccccc3)s2)cc1 | 9.35
38 | CCOCCCN1CN(Cc2ccco2)CNC1=S | 7.86
39 | c1ccc(-c2cn(CC3CCCCC3)nn2)cc1 | -1.74
40 | CC(O)C(O)C(O)C(O)C1NCCS1 (stereo not shown) | 6.81
41 | CCCOc1ccc(N2C(=O)CC(N3CCOCC3)C2=O)cc1 (stereo not shown) | -3.38
42 | c1ccc2c(N3CCCCCC3)nc(-c3ccncc3)nc2c1 | -34.5
43 | O=C(/C=C/c1ccc([N+](=O)[O-])cc1)N1CCN(c2ccccc2F)CC1 | -34.2
44 | CNC(=O)[C@@H]1C[C@H]1[C@@H](NC(=O)OCc1ccccc1)c1ccccc1 | -48.3

Row | Structure (SMILES) | hERG current change (%, negative = inhibition) at 10uM [%]
45 | COc1cc(CN2CCN(C(=O)c3ccc(-c4ccccc4)cc3)CC2)cc(OC)c1OC.O=C(O)C(=O)O | -54.7
46 | CN(CC(=O)Nc1ccc(S(=O)(=O)N2CCCC2)cc1)Cc1c(F)cccc1Cl | -7.41
47 | CN(Cc1ccccc1N1CCCC1)C(=O)c1cc2cc(Cl)ccc2o1 | -13.4
48 | COc1ccc(C(=O)NC(=S)Nc2cccnc2)cc1[N+](=O)[O-] | 4.69
49 | O=C(CN1CCN(c2ccc(F)cc2)CC1)Nc1ccccc1 | 6.74
50 | COc1ccc(N(C(C)=O)S(=O)(=O)c2cccs2)cc1 | 7.03
51 | CC(C)(C)NC(=O)C(c1cccs1)N(C(=O)c1csnn1)c1cccc(F)c1 (stereo not shown) | -7.68
52 | O=[N+]([O-])c1ccc(N2CCN(CC3CCCCC3)CC2)cc1 | -63
53 | Cc1ccccc1N1CCN(Cc2nc(Cc3ccccc3)no2)CC1 | 9.18
54 | CCOCCCN(C(=O)c1snc(C(N)=O)c1N)C(C(=O)NC1CCCC1)c1ccc(OC)cc1 (stereo not shown) | -60.5
55 | CCOc1ccc(C(=O)Nn2cnnc2)cc1OCC | -70.4
56 | CCOC(=O)c1c(NC(=O)CSc2nnc(CNC(=O)c3ccco3)n2C)sc2c1CCC2 | -50.1
57 | Cc1ccccc1S(=O)(=O)Cc1ccc(C(=O)NCCN(C)Cc2ccccc2)o1 | -48.5
58 | COCCNC(=O)[C@@]1(Cc2ccccc2)C=C[C@@H](C)N1C(C)=O | 11.5
59 | COc1ccc(-c2csc(N3CCN(c4cc5c(cc4Cl)nc(-c4ccncc4)n5CCOCCO)CC3)n2)cc1 | 12.6
60 | CCOC(=O)c1[nH]ncc1CN1CCCC(C(=O)c2ccc(OC)cc2C)C1 (stereo not shown) | -49.4
61 | COc1ccc(C2=C(C=Nc3c(C)n(C)n(-c4ccccc4)c3=O)C(c3ccccc3C)c3ccccc3O2)cc1OC (stereo not shown) | 11.7
62 | Nc1c(Cl)cc(C(=O)c2c3ccc(C(F)(F)F)cc3[n+]([O-])n2CCC[NH3+])cc1Cl.[Cl-] | -57.6
63 | CCCCn1c(SCC(=O)Nc2cccc(OC)c2)nc2ccc(N3CCOCC3)cc2c1=O | -9.77
64 | Cc1ccc(C(=O)O/N=C(\N)c2ccccn2)c(C)c1 | -3.86
65 | COCCCn1c(SCC(=O)Nc2sc3c(c2C#N)CCCC3)nnc1-c1ccncc1 | -49.4
66 | Cn1cnnc1Sc1ccc(C(=O)OCC(=O)NCC(F)(F)F)cc1[N+](=O)[O-] | 0.021

Row | Structure (SMILES) | hERG current change (%, negative = inhibition) at 10uM [%]
67 | Cc1cccc(NC(=O)CSc2nnc(C3CC3)n2CC2CCCO2)c1 (stereo not shown) | -14.9
68 | CCn1c(CCNC(=O)c2cccs2)nnc1SCC(=O)Nc1nc(-c2ccccc2)cs1 | -52
69 | O=C(Nc1ccccn1)C(NS(=O)(=O)c1cccc2nsnc12)c1ccccc1 (stereo not shown) | -4.67
70 | COc1ccc(-c2cc(C(=O)NC3CC3)c3ccccc3n2)cc1 | -64.5
71 | COc1ccc(C(=O)NC2CCCCCCC2)cc1OC | 1.54
72 | O=S(=O)(NCC(c1ccccc1)N1CCNCC1)c1ccc(Cl)cc1 (stereo not shown) | -28.6
73 | Cc1ccc(CN2CCN(CC(C)C)C(CCO)C2)s1 (stereo not shown) | -21.5
74 | CCN1/C(=C/c2ccc3cc(C)ccc3[n+]2CC)Sc2ccccc21.[I-] | -90.6
75 | COc1ccc(CCn2c(=N)c(C(=O)N3CCN(C)CC3)cc3c(=O)n4ccccc4nc32)cc1 | -76.2
76 | CCCCCCCCn1sccc1=O | -33.8
77 | Cc1nn(C(C)C(=O)N2CCc3ccccc32)c(C)c1[N+](=O)[O-] (stereo not shown) | 10
78 | COc1cccc(NC(=O)CCCOc2cc(=O)n(C)c3ccccc23)c1 | 12.6
79 | CCCn1c2c(c(=N)c3c1CCC3)CCC2.I | 7.05
80 | CCN(CC)S(=O)(=O)c1cccc(NC(=O)CNc2cccc(S(=O)(=O)N3CCCC3)c2)c1 | 5.46
81 | CCn1nnnc1-c1ccc(OC)c(S(=O)(=O)Nc2ccc(C)c(C)c2)c1 | -2.9
82 | Cc1ccc(NC(=O)CCCNC(=O)c2ccc(Cl)cc2)cc1S(=O)(=O)N1CCOCC1 | -17.9
83 | CC(C)(C)C(=O)N1CCN(c2ccc([N+](=O)[O-])c(NCC3CCCO3)c2)CC1 (stereo not shown) | -20.8
84 | O=C(c1ccc(CN2CCOCC2)cc1)N1CCC(Cc2ccccc2)CC1 | -3.35
85 | O=C1c2ccccc2C(=O)c2c1cccc2N1CCN(C/C=C/c2ccccc2)CC1 | -7.23
86 | O=C(Nc1cc(C(F)(F)F)ccc1N1CCOCC1)c1cnccn1 | -2.15
87 | CCOC(=O)c1c(CN2CCOCC2)n(C)c2cc(Br)c(O)c(CN(C)C)c12.Cl | -26.6
88 | N=c1c(S(=O)(=O)c2ccc(Cl)cc2)cc2c(=O)n3ccccc3nc2n1CCc1ccccc1 | 4.68
